These results are taken from PubChem BioAssay.

The nature of assay [1]: compounds binding Alexa647 anti-His antibody – biochemical, small-molecule microarray, 635 nm fluorescence, artefact control for SMM control protein annotation, primary screen (AID 1128).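 Further: score merges feature fluorescence with signal-to-noise for each printed compound spot.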 Conditions: higher = more signal.
Assay [2] deals with Human papillomavirus type 1a E7 protein (residues 1-88). The experiment in a line: HPV1a E7 small-molecule binders, primary screen, biochemical, small-molecule microarray, residues 1-88, 635 nm (AID 1129). Conditions: small-molecule microarray binding, fluorescence 635 nm; higher = more signal.
For assay [3], the target named is Focal adhesion kinase 1 (Homo sapiens) (UniProt Q05397). Nature of the assay: PTK2 protein binding on printed compound slides – biochemical, small-molecule microarray, 635/667 nm fluorescence, BSA, DTT, primary screen (AID 1130).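 Further: composite of spot emission at 667 nm and signal to noise over triplicate slides.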 Conditions: 635 nm fluorescence, higher = more signal.
Assay [4] deals with Fibrinogen (Alexa647-labelled). The experiment in a line: Alexa647-fibrinogen binding to printed small molecules – biochemical, small-molecule microarray, 635/667 nm fluorescence, artefact control for SMM control-protein annotation, profiling panel (AID 1131).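 Further: z-score merges 667 nm fluorescence with per-spot signal-to-noise over triplicate slides.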 Conditions: fibrinogen-A647 binding fluorescence, higher = more signal.
Assay [5] concerns the target Follistatin (Homo sapiens) (UniProt P19883). The experiment in a line: FST protein binding to printed compounds – biochemical, small-molecule microarray, 635/667 nm fluorescence, primary screen (AID 1132). Conditions: 635 nm fluorescence, higher = more signal.
In assay [6] the target is Fibroblast growth factor 2 (Homo sapiens) (UniProt P09038). Nature of the assay: basic fibroblast growth factor binding to printed compounds – biochemical, small-molecule microarray, 635/667 nm fluorescence, primary screen (AID 1133). Conditions: FGF2, fluorescence 635/667, higher = more signal.
The nature of assay [7]: JC-1 mitochondrial potential readout, lung cancer cells – cell-based, A549, JC-1 fluorescence, basal, 24 h, 100 nL, profiling panel (AID 1138).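 Further: A549 lung adenocarcinoma cells under basal conditions with no added stimulus; test concentration not given here.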 To be noted: higher = more signal.
A further assay relates to Lefty1. Nature of the assay: Lefty1 protein binding to printed compounds – biochemical, small-molecule microarray, 635/667 nm fluorescence, primary screen (AID 1139). Conditions: fluorescence 635/667, higher = more signal.
Assay [8] has as its system wheat germ agglutinin (Triticum aestivum), Alexa647-labelled. Nature of the assay: Alexa647-WGA lectin binding to printed small molecules – biochemical, small-molecule microarray, 635/667 nm fluorescence, artefact control for SMM control-protein annotation, profiling panel (AID 1140).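 Further: score merges 667 nm feature emission with signal to noise over triplicate slides.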 To be noted: WGA-A647 binding, 635 nm fluorescence, higher = more signal.
Assay [9] has as its target Luciferin 4-monooxygenase (Photinus pyralis) (UniProt P08659). Nature of the assay: inhibition of purified Photinus pyralis luciferase – biochemical, luminescence, purified enzyme, 2006 set, primary screen (AID 1141).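 Further: cell-free assay with purified firefly luciferase at 100 ng per well in PBS; test concentration not given here.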 Conditions: purified firefly luciferase, SteadyGlo luminescence, 30 min; higher = more signal, called active from +8 up or from −8 down.
For assay [10], the system named is Wnt5a (protein binding on small-molecule microarray). The experiment in a line: small molecules binding Wnt5a protein – biophysical, small-molecule microarray, 635/667 nm fluorescence, primary screen (AID 1142).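 Further: fluorescence read at 667 nm with signal to noise per printed feature.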 Conditions: 635 nm fluorescence, higher = more signal.
Assay [11] can be described thus: ATP-based viability of Huh7 replicon cells – cell-based, CellTiter-Glo luminescence, basal, 48 h, cytotoxicity control for HCV replication inhibitor project, primary screen (AID 1143).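 Further: Huh7 hepatoma cells carrying a hepatitis C replication reporter with no stimulus; test concentration not given here.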 To be noted: higher = more signal, called active from +8 up or from −8 down.
The nature of assay [12]: Pseudomonas biofilm growth suppression – PAO1 strain, BacTiter-Glo luminescence, LB-PBS, primary screen (AID 1144). To be noted: P. aeruginosa PAO1 biofilm, 12 h, higher = more signal.
A short description of assay [13]: basal CRE-LacZ reporter activity in PC12 – cell-based, unstimulated, primary screen (AID 1145). Conditions: no forskolin, luminescence, 4.5 h, higher = more signal, called active from +8 up or from −8 down.
The nature of assay [14]: forskolin-driven CRE-LacZ activity in PC12 – cell-based, CRE-LacZ reporter, forskolin-stimulated, primary screen (AID 1146).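 Further: PC12 cells with 6xCRE LacZ reporter stimulated by forskolin 10 µM; beta-galactosidase reporter signal reflecting CREB driven transcription.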 To be noted: luminescence, 4.5 h, higher = more signal, called active from +8 up or from −8 down.
Assay [15] concerns the target Streptavidin (Streptomyces avidinii) (UniProt P22629). Nature of the assay: compounds binding control protein streptavidin – biophysical, small-molecule microarray, 635/667 nm fluorescence, artefact control for SMM compound annotation, primary screen (AID 1147).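 Further: signal reflects streptavidin binding to arrayed compounds as a control protein.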 To be noted: higher = more signal.
The nature of assay [16]: probe aInhba binding on compound microarray – biochemical, small-molecule microarray, 635/667 nm fluorescence, primary screen (AID 1148).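 Further: score merges 667nm spot fluorescence with signal-to-noise for antibody binding to printed compounds.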 To be noted: higher = more signal.
Assay [17] deals with Torsin-1A (Homo sapiens) (UniProt O14656). Nature of the assay: TOR1A wild-type binding on microarray – cell lysate, small-molecule microarray, lysate, 635/667 nm, primary screen (AID 1149). Conditions: COS7 hTOR1A-WT lysate, 635 nm fluorescence, higher = more signal.
Assay [18] shares this target. Nature of the assay: torsin A mutant lysate binding on microarrays – cell lysate, small-molecule microarray, COS7 lysate, 635/667 nm fluorescence, primary screen (AID 1150).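 Further: score pools 667 nm emission and signal to noise measuring lysate protein binding.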 Conditions: COS7 hTOR1A mutant lysate, 635 nm fluorescence, higher = more signal.
Assay [19] deals with Sonic hedgehog protein (Shh). Nature of the assay: Sonic hedgehog microarray binding compounds – biochemical, small-molecule microarray, 635/667 nm fluorescence, primary screen (AID 1151).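 Further: Shh protein binding to compounds spotted on small-molecule microarray slides; score combines spot fluorescence intensity with signal-to-noise across triplicate slides.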 Conditions: 635 nm fluorescence, higher = more signal.

The source made the active and inactive calls. Unless noted, how the calls were made is not given here.

Focal adhesion kinase 1 (Homo sapiens), sequence (Q05397 whole entry, looked up): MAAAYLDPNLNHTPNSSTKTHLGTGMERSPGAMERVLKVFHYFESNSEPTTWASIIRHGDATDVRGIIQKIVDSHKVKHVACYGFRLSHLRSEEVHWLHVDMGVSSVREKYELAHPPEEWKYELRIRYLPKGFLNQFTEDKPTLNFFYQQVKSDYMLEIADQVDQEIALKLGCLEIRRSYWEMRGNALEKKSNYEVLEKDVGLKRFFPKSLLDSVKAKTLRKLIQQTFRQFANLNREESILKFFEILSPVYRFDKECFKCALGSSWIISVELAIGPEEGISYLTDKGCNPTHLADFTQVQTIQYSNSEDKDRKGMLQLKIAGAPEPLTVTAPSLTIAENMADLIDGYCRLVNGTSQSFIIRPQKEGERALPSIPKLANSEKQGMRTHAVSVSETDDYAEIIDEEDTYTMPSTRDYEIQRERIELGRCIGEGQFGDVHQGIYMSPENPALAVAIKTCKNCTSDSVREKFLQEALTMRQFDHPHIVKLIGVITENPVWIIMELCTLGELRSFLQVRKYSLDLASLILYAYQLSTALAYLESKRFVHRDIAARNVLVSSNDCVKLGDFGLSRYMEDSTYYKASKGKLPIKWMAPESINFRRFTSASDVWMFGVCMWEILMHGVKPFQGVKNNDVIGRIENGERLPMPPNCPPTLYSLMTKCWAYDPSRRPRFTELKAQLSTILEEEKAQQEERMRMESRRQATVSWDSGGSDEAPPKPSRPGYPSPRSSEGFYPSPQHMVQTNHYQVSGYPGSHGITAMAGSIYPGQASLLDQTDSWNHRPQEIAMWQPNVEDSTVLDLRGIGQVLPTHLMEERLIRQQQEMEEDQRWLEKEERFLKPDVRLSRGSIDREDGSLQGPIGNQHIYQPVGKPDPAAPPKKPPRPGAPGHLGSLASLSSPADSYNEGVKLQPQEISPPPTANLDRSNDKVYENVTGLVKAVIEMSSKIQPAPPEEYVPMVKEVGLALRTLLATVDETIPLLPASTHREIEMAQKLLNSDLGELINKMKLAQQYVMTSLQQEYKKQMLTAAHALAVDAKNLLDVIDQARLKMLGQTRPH
Follistatin (Homo sapiens), sequence (P19883 whole entry, looked up): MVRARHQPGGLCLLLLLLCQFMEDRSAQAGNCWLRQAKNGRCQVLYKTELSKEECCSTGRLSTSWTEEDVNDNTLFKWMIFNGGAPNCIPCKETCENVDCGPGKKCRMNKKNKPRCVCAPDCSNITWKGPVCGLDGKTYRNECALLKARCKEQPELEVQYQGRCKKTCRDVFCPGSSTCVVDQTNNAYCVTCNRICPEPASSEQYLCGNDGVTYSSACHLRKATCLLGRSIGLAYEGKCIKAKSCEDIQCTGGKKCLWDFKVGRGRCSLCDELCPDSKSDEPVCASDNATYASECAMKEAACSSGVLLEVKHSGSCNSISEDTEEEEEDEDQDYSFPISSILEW
Fibroblast growth factor 2 (Homo sapiens), sequence (P09038 whole entry, looked up): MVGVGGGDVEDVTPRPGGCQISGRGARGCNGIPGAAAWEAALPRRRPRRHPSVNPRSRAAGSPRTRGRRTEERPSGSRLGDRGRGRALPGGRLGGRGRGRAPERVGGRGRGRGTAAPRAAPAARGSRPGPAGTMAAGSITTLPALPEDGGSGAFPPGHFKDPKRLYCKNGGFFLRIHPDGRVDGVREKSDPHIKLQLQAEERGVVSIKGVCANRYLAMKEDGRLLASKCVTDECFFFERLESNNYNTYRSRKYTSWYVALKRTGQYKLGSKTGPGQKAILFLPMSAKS
Luciferin 4-monooxygenase (Photinus pyralis), sequence (P08659 whole entry, looked up): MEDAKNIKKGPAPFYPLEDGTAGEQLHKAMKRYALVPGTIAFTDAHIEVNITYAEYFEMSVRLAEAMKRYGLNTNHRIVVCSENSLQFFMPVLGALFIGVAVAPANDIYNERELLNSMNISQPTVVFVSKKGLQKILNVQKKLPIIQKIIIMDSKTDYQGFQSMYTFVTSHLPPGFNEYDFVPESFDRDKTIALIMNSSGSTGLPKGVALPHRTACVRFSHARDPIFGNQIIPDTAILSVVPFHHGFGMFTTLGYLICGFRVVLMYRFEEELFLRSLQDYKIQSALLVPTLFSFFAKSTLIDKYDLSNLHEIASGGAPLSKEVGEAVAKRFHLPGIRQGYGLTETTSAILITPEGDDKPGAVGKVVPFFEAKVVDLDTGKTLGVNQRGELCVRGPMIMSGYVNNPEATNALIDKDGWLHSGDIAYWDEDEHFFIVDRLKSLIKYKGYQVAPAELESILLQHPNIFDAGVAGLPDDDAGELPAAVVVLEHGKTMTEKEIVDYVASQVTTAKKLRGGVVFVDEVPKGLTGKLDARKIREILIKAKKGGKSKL
Streptavidin (Streptomyces avidinii), sequence (P22629 whole entry, looked up): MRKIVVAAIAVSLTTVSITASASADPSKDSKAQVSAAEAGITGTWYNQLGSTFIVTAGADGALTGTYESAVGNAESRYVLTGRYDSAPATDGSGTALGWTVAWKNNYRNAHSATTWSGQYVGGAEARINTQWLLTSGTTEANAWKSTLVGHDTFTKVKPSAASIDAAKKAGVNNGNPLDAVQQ
Torsin-1A (Homo sapiens), sequence (O14656 whole entry, looked up): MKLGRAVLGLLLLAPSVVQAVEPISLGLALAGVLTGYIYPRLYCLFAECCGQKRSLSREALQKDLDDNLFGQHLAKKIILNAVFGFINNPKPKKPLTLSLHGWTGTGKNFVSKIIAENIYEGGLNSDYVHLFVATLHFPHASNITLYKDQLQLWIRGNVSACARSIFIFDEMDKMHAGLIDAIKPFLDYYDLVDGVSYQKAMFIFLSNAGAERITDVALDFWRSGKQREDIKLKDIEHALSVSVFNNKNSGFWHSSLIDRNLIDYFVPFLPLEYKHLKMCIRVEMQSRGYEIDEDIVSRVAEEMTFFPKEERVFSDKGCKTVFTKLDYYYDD

Consider `CN1C2C=C(CCCO)C(C3C(=O)N(C(N)=O)C(=O)C32)C1c1cccs1` (stereo not given), for which the composite z-score in assay [1] is 0.738; in assay [2], 0.151; in [3], -0.111; in [4], -0.451; in assay [5], 0.044; in assay [6], -0.22. Besides, the composite z-score in the assay with Lefty1 was 0.38; in [8] it was -0.303; in assay [10], 2.03; in assay [15], 0.0783; in assay [16], -0.0963; with Torsin-1A (Homo sapiens) [17] it was 0.21. Moreover, the composite z-score with Torsin-1A (Homo sapiens) [18] came to 0.429; in [19], 0.279. Moreover, the z-score in assay [7] is -0.405; in [9], -0.655 (inactive); in [11], 0.148 (inactive); in [12] it was 0.628 (inactive); in [13], -1.09 (inactive); in assay [14], -0.23 (inactive).

For `NC(=O)NCC#Cc1ccc2c(c1)[C@]1(C(=O)N2)[C@H](c2ccc(O)cc2)N2[C@H](c3ccccc3)[C@H](c3ccccc3)OC(=O)[C@H]2[C@@H]1C(=O)Nc1nc2ccccc2s1`, the composite z-score in assay [1] was -0.185; in assay [2], 0.622; in assay [3], -0.15; in assay [4], 0.666; in [5] it was 1.44; in [6] it was 1.49. Also, the composite z-score was 0.9 in the assay with Lefty1; 0.717 in assay [8]; 0.303 in assay [10]; 0.106 in assay [15]; -0.0018 in assay [16]; 0.374 with Torsin-1A (Homo sapiens) [17]. For the same compound, the composite z-score was -0.0346 in the assay with Torsin-1A (Homo sapiens) [18] and 1.09 in assay [19]. For the same compound, the z-score in assay [7] is -2.24; in assay [9], -1.49 (inactive); in assay [11], -0.623 (inactive); in [12], -1.41 (inactive); in [13] it was -0.788 (inactive); in [14], -0.988 (inactive).

As for `Cc1ccc(S[C@]2(C(=O)NC3CC3)CC(=O)N(Cc3ccccc3Cl)[C@@H]2c2ccc(CO)cc2I)cc1`, the composite z-score turned out to be 2.99 in assay [1]; 1.05 in assay [2]; 1.31 in assay [3]; 0.811 in assay [4]; 1.45 in assay [5]; 1.67 in assay [6]. In addition, the composite z-score in the assay with Lefty1 is 0.101; in [8] it was 0.277; in assay [10], 1.3; in [15] it was 0.163; in assay [16] it was 0.0471; with Torsin-1A (Homo sapiens) [17], 0.765. Also, the composite z-score with Torsin-1A (Homo sapiens) [18] was 1.01; in assay [19], 1.67. Moreover, the z-score in [7] was 0.677; in [9] it was 0.352 (inactive); in assay [11], -1.5 (inactive); in assay [12], -0.637 (inactive); in [13], 0.145 (inactive); in assay [14], 1.13 (inactive).

For the compound `CN(C)CCCNC(=O)[C@@]1(C)c2ccccc2C(=O)N(Cc2cc(C(F)(F)F)cc(C(F)(F)F)c2)[C@H]1c1ccc(CO)cc1`, the composite z-score in assay [1] was -0.216; in assay [2] it was -0.446; in [3] it was -0.24; in [4] it was -2.28; in [5] it was -0.775; in assay [6], -0.762. In addition, the composite z-score in the assay on Lefty1 is -1.03; in assay [8], -0.973; in assay [10] it was -0.284; in assay [15], -0.95; in [16] it was 0.0275; with Torsin-1A (Homo sapiens) [17] it was -0.639. Further, the composite z-score is -0.774 with Torsin-1A (Homo sapiens) [18] and -0.584 in assay [19]. The z-score in assay [7] is -0.0872; in [9], 0.386 (inactive); in assay [11] it was -4.27 (inactive); in assay [12] it was -0.391 (inactive); in assay [13] it was 0.234 (inactive); in assay [14] it was -0.227 (inactive).

`C[C@@H]1ON(c2ccc(C(=O)OC(C)(C)C)cc2)[C@H](c2ccc(Br)cc2)[C@H]1C(=O)N1C(=O)OC[C@H]1Cc1ccccc1`: the composite z-score in assay [1] was 0.405; in assay [2] it was 1.05; in assay [3] it was -0.204; in assay [4], 0.97; in assay [5] it was 0.7; in assay [6], 0.734. The composite z-score in the assay on Lefty1 is 0.822; in [8] it was 0.377; in [10], 0.232; in assay [15], 1.03; in assay [16] it was 0.0301; with Torsin-1A (Homo sapiens) [17] it was 0.673. Also, the composite z-score with Torsin-1A (Homo sapiens) [18] amounted to 0.644; in [19], 0.991. For the same compound, the z-score in assay [7] is 1.59; in [9], -0.874 (inactive); in assay [11] it was -1.09 (inactive); in [12], 1 (inactive); in assay [13], 2.04 (inactive); in assay [14], 0.289 (inactive).
